Activity calls are given as the source filed them. Rule as the data show it: active = inhibition above about 55%; inactive = the rest.

The subject of this assay is SARS coronavirus 3C-like protease (3CLpro, nsp5). Kind of assay: blockers of SARS 3CLpro activity – biochemical, fluorescence, set 2, late-stage follow-up (AID 488984). The following applies: recombinant 3CLpro, fluorogenic peptide cleavage; at 100 µM; active compounds read high.
Take `CC(C)c1ccc(N(C(=O)c2cccc3c2CCCC3)C(C(=O)NC(C)(C)C)c2ccsc2)cc1` (configuration not stated): the inhibition was 7.39% (inactive).

Regarding `CC(C)(C)NC(=O)C(c1cccnc1)N(C(=O)Cc1c[nH]c2ccccc12)c1ccc(C(C)(C)C)cc1` (configuration not stated), the inhibition is 30.6% (inactive).

As for `CC(C)c1ccc(N(C(=O)Cc2cccc3ccccc23)C(C(=O)NC(C)(C)C)c2ccsc2)cc1` (configuration not stated), the inhibition was 8.43% (inactive).

Take `CC(C)(C)NC(=O)C(c1cccnc1)N(C(=O)Cc1c[nH]c2ccccc12)c1ccc(OCF)cc1` (configuration not stated): the inhibition was 11.5% (inactive).

With `CC(C)(C)NC(=O)C(c1cccnc1)N(C(=O)c1ccc(C(F)(F)F)nc1)C1CC1` (configuration not stated), the inhibition was 5.34% (inactive).

For `Cc1nccn1CC(=O)N(c1ccc(NC(=O)C(C)C)cc1)C(C(=O)NC(C)(C)C)c1ccsc1` (configuration not stated), the inhibition is 7.94% (inactive).

For `CC(C)(C)NC(=O)C(c1ccsc1)N(C(=O)Cn1cnc2ccccc21)c1ccc(NS(C)(=O)=O)cc1` (configuration not stated), the inhibition was 38% (inactive).

`CC(C)(C)NC(=O)C(c1ccsc1)N(C(=O)c1ccc(C(F)(F)F)nc1)c1ccc(F)cc1` (configuration not stated): the inhibition is 9.21% (inactive).

As to `CC(C)(C)NC(=O)C(c1ccsc1)N(C(=O)c1ccc(C(F)(F)F)nc1)c1ccc(C(C)(C)C)cc1` (configuration not stated), the inhibition was 19.7% (inactive).

For the compound `CC(C)(C)NC(=O)C(c1cccnc1)N(C(=O)c1cccc2c1CCCC2)c1ccc(C(C)(C)C)cc1` (configuration not stated), the inhibition was 12.7% (inactive).

Take `CC(C)c1ccc(N(C(=O)Cc2cccc3ccccc23)C(C(=O)NC(C)(C)C)c2cccnc2)cc1` (configuration not stated): the inhibition was -1.29% (inactive).

In the case of `Cc1nccn1CC(=O)N(c1ccc(NS(C)(=O)=O)cc1)C(C(=O)NC(C)(C)C)c1ccsc1` (configuration not stated), the inhibition is 0.44% (inactive).

With `CC(C)(C)NC(=O)C(c1cccnc1)N(C(=O)Cc1cccc2ccccc12)c1ccc(OCF)cc1` (configuration not stated), the inhibition was 3.12% (inactive).

As for `CC(=O)Nc1ccc(N(C(=O)Cn2ccnc2C)C(C(=O)NC(C)(C)C)c2ccsc2)cc1` (configuration not stated), the inhibition was 2.36% (inactive).

Turning to `Cc1nccn1CC(=O)N(c1ccc(C(C)(C)C)cc1)C(C(=O)NC(C)(C)C)c1ccsc1` (configuration not stated), the inhibition was 0.41% (inactive).

For `CC(C)(C)NC(=O)C(c1ccsc1)N(C(=O)Cc1cccnc1)c1ccc(OCF)cc1` (configuration not stated), the inhibition is 56.1% (active).

`Cc1nc2ccccc2n1CC(=O)N(c1ccc(N)cc1)C(C(=O)NC(C)(C)C)c1ccsc1` (configuration not stated): the inhibition was 1.01% (inactive).

Turning to `CC(C)c1ccc(N(C(=O)Cc2cccnc2)C(C(=O)NC(C)(C)C)c2ccsc2)cc1` (configuration not stated), the inhibition was 7.95% (inactive).

As to `CC(C)c1ccc(N(C(=O)Cc2c[nH]c3ccccc23)C(C(=O)NC(C)(C)C)c2ccsc2)cc1` (configuration not stated), the inhibition was 7.61% (inactive).

`CC(C)(C)NC(=O)C(c1ccsc1)N(C(=O)Cc1c[nH]c2ccccc12)C1CC1` (configuration not stated): the inhibition was 48.4% (inactive).

As for `CC(C)(C)NC(=O)C(c1ccsc1)N(C(=O)c1cccc2c1CCCC2)c1ccc(C(C)(C)C)cc1` (configuration not stated), the inhibition was 12.9% (inactive).

With `CC(C)(C)NC(=O)C(c1cccnc1)N(C(=O)Cc1cccc2ccccc12)c1ccc(C(C)(C)C)cc1` (configuration not stated), the inhibition was 19.6% (inactive).

Values taken from PubChem BioAssay AID488984 (The Scripps Research Institute Molecular Screening Center, 2010).
